# Bioassay records from PubChem.
# Casp6 inh: human caspase-6 inhibitors, primary screen, biochemical, VEID-R110 fluorescence, single point, set 2; inhibition, % at 12.5 µM; P55212; purified caspase-6, Z-VEID-R110 cleavage fluorescence; AID 686996, 2013; actives 0.53% (n = 350,000);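 active means mean inhibition across replicates at least about 35%, with every replicate also reaching that limit, limit read from the data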;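 further: 0% = median of neutral control wells and 100% = no fluorescence left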
# MBD2 inh: inhibitors of MBD2 binding to methylated DNA, primary screen, biochemical, TR-FRET, DNA-binding domain, human; Methyl-CpG-binding domain protein 2 (Homo sapiens), Q9UBB5; MBD2 binding to methylated oligonucleotide; inhibition, % at 4.4 µM; actives 0.31% (n = 370,000); in the data active means inhibition above about 13%
# UHRF1 MBD2 ctr: UHRF1 methylated DNA binding inhibitors, primary screen, counter-screen for MBD2 inhibitor project, biochemical, TR-FRET, human UHRF1, single concentration; inhibition, % at 4.4 µM; actives 0.75% (n = 370,000); UHRF1 binding to methylated oligo; in the data active means inhibition above about 21%;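 further: UHRF1 SRA domain binding a hemimethylated CpG hairpin DNA probe; 0% = median of test compound wells and 100% = reference inhibitor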
# Target sequence (Q96T88 whole entry, looked up, the tested form may be a part): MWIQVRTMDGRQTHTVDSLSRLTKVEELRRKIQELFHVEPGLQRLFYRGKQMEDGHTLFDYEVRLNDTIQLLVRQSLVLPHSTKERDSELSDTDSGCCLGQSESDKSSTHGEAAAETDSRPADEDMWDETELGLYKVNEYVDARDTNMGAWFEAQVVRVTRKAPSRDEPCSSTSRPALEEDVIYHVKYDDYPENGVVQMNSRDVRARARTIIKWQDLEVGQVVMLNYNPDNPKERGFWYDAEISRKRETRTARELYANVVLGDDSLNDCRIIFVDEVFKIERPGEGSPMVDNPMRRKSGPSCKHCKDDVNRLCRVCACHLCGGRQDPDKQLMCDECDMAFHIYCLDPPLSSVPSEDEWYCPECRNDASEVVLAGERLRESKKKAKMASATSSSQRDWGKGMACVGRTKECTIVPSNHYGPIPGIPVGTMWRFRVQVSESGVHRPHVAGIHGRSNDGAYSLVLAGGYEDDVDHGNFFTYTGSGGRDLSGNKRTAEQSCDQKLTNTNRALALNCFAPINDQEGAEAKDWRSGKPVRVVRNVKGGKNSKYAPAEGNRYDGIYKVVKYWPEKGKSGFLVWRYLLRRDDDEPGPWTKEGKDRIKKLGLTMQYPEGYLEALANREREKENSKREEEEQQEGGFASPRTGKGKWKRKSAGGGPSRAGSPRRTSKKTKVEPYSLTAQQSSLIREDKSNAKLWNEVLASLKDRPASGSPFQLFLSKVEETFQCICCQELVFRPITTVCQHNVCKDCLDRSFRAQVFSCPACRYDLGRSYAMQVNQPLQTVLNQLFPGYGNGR
# LEDGF integ inh: blockers of LEDGF/p75-dependent integrase strand transfer – biochemical, TR-FRET, high throughput, primary screen; TR-FRET IN-LEDGF/p75 DNA integration, Eu/Cy5; inhibition, % at 3.7 µM; actives 0.64% (n = 370,000); AID 743269, 2014;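 active means inhibition above the screen-wide mean plus 3 SD, cut at about 13% in these data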;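 further: signal is the Cy5 over europium emission ratio at 671 and 618 nm; 0% = plate median of compound wells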
# Numbers without * were called inactive; · = no result given. Sampled rows, rich in hits. Any-hit rate of the full collection: about 1.4%.
SMILES,Casp6 inh,MBD2 inh,UHRF1 MBD2 ctr,LEDGF integ inh
O=C1Nc2ccccc2Nc2ccccc21,3,6,23*,-2
CN(CC(=O)N1CCN(c2ccccc2)CC1)S(=O)(=O)c1cnc[nH]1,·,-2,29*,2
O=C(Nc1ccc(F)cc1)N1CCN(C(=O)C2CCCO2)CC1 (configuration not stated),82*,8,4,-9
Cc1noc(C)c1NC(=O)Nc1ccc2c(c1)CC(=O)N([C@@H](C)CO)C[C@@H](C)[C@@H](CN(C)Cc1ccc(C(=O)O)cc1)O2,0,·,·,·
O=C(NCCN1CCOCC1)c1ccc2c(c1)N(Cc1ccccc1F)C(=O)c1ccccc1S2,-2,7,9,-2
O=C(Nc1ccc(F)cc1F)Nc1csc2ccccc12,-3,0,33*,-5
O=C(Nc1cccc(C(F)(F)F)c1)c1cccc(NS(=O)(=O)c2ccc(O)c(C(=O)O)c2)c1,39*,3,-2,2
CCOC(=O)c1oc2ccc(CNC(C)(C)C)c(Cl)c2c1C,-3,-3,97*,3
C[C@@H]1CN([C@H](C)CO)C(=O)c2cccc(NC(=O)C3CCOCC3)c2O[C@@H]1CN(C)S(=O)(=O)c1cn(C)cn1,1,·,·,·
CC12CCC(C(=O)N(CC(O)CN3CCN(Cc4ccccc4)CC3)C1=O)C2(C)C (configuration not stated),-26,9,24*,2
C[C@H](CO)N1C[C@H](C)[C@@H](CN(C)S(=O)(=O)c2ccc(F)cc2)Oc2ccc(NC(=O)Cc3cn(C)c4ccccc34)cc2CC1=O,-2,·,·,·
CCC[C@@H](CN1CCC[C@H]1CN1C(N)=NC[C@@H]1Cc1ccccc1)N1C[C@@H](Cc2ccccc2)N(CCc2ccc(Cl)c(Cl)c2)C1=N,45*,-4,2,1
CC(C)NC(=O)Nc1ccc2c(c1)C(=O)N([C@@H](C)CO)C[C@H](C)[C@H](CN(C)Cc1ccncc1)OCCCC[C@H](C)O2,0,·,·,·
COc1ccccc1Nc1ccc2c(O)cc(S(=O)(=O)O)cc2c1,88*,24*,47*,36*
O=C(O)c1cccc(S(=O)(=O)NNc2ccccc2C(F)(F)F)c1,40*,-1,-1,1
CC(C)(O)c1cn([C@@H]2C[C@@H]3O[C@H](CO)CC[C@@H]3O[C@@H]2CCc2ccc(-c3cccnc3)cc2)nn1,-4,·,·,·
Cc1cccc(C)c1-n1cccc1/C=C1\SC(=S)N(c2cccc(C(=O)O)c2)C1=O,37*,0,0,1
CN(C)CCCNC(=O)C[C@H]1CC[C@@H]2[C@H](COc3ccc(NS(C)(=O)=O)cc3C(=O)N2C)O1,0,·,·,·
Cc1ccc(S(=O)(=O)N2CCCCC2)cc1NC(=O)COC(=O)c1cccn1C,-3,3,40*,-5
CC(=O)Nc1ccc(S(=O)(=O)N2CCSC2c2ccco2)cc1 (configuration not stated),-1,12,27*,4
NC(=O)c1c(NC(=O)C2CC=CCC2C(=O)O)sc2c1CCCCC2 (configuration not stated),52*,7,3,0
COc1ccc(NC(=O)Nc2ccc3c(c2)CC(=O)N([C@H](C)CO)C[C@H](C)[C@@H](CN(C)CC2CCCCC2)O3)cc1,-3,·,·,·
COc1cccc(C#Cc2ccc3c(c2)O[C@H](CN(C)S(=O)(=O)c2ccccc2F)[C@H](C)CN([C@H](C)CO)S3(=O)=O)c1,-5,-5,21*,7
COc1ccc(CN(C)C[C@H]2Oc3ccc(NS(=O)(=O)c4ccc(F)cc4)cc3C(=O)N([C@@H](C)CO)C[C@H]2C)cc1,1,·,·,·
O=[N+]([O-])c1cccc(NC(=S)N2CCCC2)c1,-2,7,27*,2
SMILES,Casp6 inh,MBD2 inh,UHRF1 MBD2 ctr,LEDGF integ inh
COc1ccc(CCNC(=O)c2cccc(S(=O)(=O)N3CCCCC3)c2)cc1,-1,-6,2,7
c1ccc(CSc2nnc(-c3ccco3)n2Cc2ccco2)cc1,·,-4,0,0
O=C1N=C(N2CCCC2C(=O)O)S/C1=C\c1ccco1 (configuration not stated),9,-4,16,27*
CCCSC1=N/C(=C\c2ccsc2)C(=O)S1,·,6,6,3
O=C(NCC1COc2ccccc2O1)c1ccc(F)c(S(=O)(=O)N2CCOCC2)c1 (configuration not stated),52*,1,1,1
COCOc1cccc(CN2CCC(C)(Oc3ccc(C(C)=O)cc3)C2)c1 (configuration not stated),-1,2,1,-1
CN(C)/C=C/C(=O)c1cnc(-c2cccc(Cl)c2)s1,-1,1,0,4
COc1cccc(CN2CCC3(CC2)CN(S(C)(=O)=O)[C@H](CO)c2[nH]c4cc(OC)ccc4c23)c1,0,·,·,·
Cc1ccc(NC(=O)C2CCN(S(=O)(=O)c3ccc4c(c3)OCCCO4)CC2)nc1,3,5,34*,-1
O=C(C[C@@H]1C[C@H]2c3cc(NS(=O)(=O)c4ccccc4)ccc3O[C@H]2[C@H](CO)O1)NCC1CC1,14,·,·,·
COc1ccc(C(=O)Nc2cc3c(oc2=O)CCCC3=O)cc1,44*,-1,12,2
Cc1[nH]cnc1CN1CCc2c(c3ccccc3n2C)C1=O,81*,1,-8,5
CCOC(=O)c1ccc(NC(=O)CCC(=O)NCc2ccco2)cc1,-2,5,3,1
Cc1ccc(S(=O)(=O)N2CCN(c3ncccn3)CC2)c(C)c1,0,2,1,-5
O=C(OCC(=O)N1N=C(c2ccc(Cl)cc2)CC1c1ccco1)c1cncc(Br)c1 (configuration not stated),41*,-5,-4,2
COc1ccc(NC(=O)Nc2ccc3c(c2)[C@H]2C[C@H](CC(=O)N(C)C)O[C@H](CO)[C@H]2O3)cc1,5,·,·,·
CCOC(=O)c1c(NC(=O)C2CCCO2)sc(C(N)=O)c1C (configuration not stated),·,-4,-2,0
COc1ccc(S(=O)(=O)N(C)C[C@@H]2Oc3ccc(NC(=O)Cn4cnnn4)cc3C(=O)N([C@@H](C)CO)C[C@@H]2C)cc1,3,·,·,·
